The results in this text go back to PubChem BioAssay (EPA / NIEHS).

Assay [1] deals with Nuclear respiratory factor 1 (Homo sapiens) (UniProt Q16656). Briefly: ATG_NRF1_CIS: Attagene CIS-FACTORIAL HepG2 Assay for human Nuclear Respiratory Factor 1 (NRF1) Orphan Gene (AID 2282987). Conditions: HepG2 NRF1 cis-element reporter, Attagene multiplex; actives raise or lower the signal. In a few lines:
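Cells (HepG2, transient MRTU transfection) are exposed to compound for 24 h, then RNA isolated and reporter mRNA amplified and fluorescently labelled. Fragments are separated by capillary electrophoresis; signal change is fitted bidirectionally relative to DMSO.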

Assay [2] is described as follows: ATG_NFI_CIS: Attagene CIS-FACTORIAL HepG2 Assay for human Nuclear Factor I (NFI) (AID 2282989). Conditions: HepG2 cis-regulatory reporter, NFI response element transcription; actives raise or lower the signal. The procedure, abridged: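 Read-out: reporter mRNA via RT-PCR plus capillary electrophoresis with fluorescence detection. Transiently transfected HepG2 (endogenous TF activity on cis promoters), 24 h compound exposure; gain or loss of signal fitted against DMSO.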

Assay [3] is described as follows: ATG_NF_kB_CIS: Attagene CIS-FACTORIAL HepG2 Assay for human Nuclear Factor Kappa B (NF-kB) (AID 2282991). Conditions: HepG2 Attagene cis-factorial NF-kB reporter mRNA; actives raise or lower the signal. The procedure, abridged:
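Measures mRNA induction of an NF-kB-responsive cis-element reporter in HepG2 cells transfected with multiple reporter units, sampled 24 h post-dosing; quantified by fluorescence after RT-PCR and capillary electrophoresis, fitted for activation or inhibition against DMSO.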

Assay [4] can be described thus: ATG_NRF2_ARE_CIS: Attagene CIS-FACTORIAL HepG2 Assay for human Nuclear Factor Erythroid 2 Related Factor 2 (NFR2) response to Antioxidant Response Elements (ARE) (AID 2282992).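 For AC50: reporter mRNA level measured by RT-PCR and capillary electrophoresis fluorescence.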 Conditions: HepG2 Attagene ARE/NRF2 reporter, transcription factor activity; actives raise or lower the signal. The procedure, abridged: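 Cis-factorial assay: transfected HepG2 reporter library, 24 h dosing, mRNA readout via RT-PCR/CE; DMSO-referenced bidirectional analysis.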

Assay [5] can be described thus: ATG_Oct_MLP_CIS: Attagene CIS-FACTORIAL HepG2 Assay for human Octamer-Binding Transcription Factor (Oct) (AID 2282993). Conditions: HepG2 Attagene cis-factorial Oct reporter, mRNA; actives raise or lower the signal. The procedure, abridged: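 Read-out: reporter mRNA via RT-PCR plus capillary electrophoresis of 6-FAM-labelled fragments. Transiently transfected HepG2, 24 h exposure, endogenous TF activity on cis elements. Gain or loss of signal fitted relative to DMSO.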

Assay [6] concerns the target Cellular tumor antigen p53 (Homo sapiens) (UniProt P04637). As to the kind of experiment: ATG_p53_CIS: Attagene CIS-FACTORIAL HepG2 Assay for human p53 Transcription Factor (AID 2282994). Conditions: HepG2 p53 cis-element reporter, Attagene mRNA; actives raise or lower the signal. The procedure, abridged:
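Using HepG2 hepatoma cells carrying cis-acting multiplexed reporters, mRNA induction is detected after a 24 h exposure. Gain- and loss-of-signal responses are fitted relative to DMSO-treated cells.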

The nature of assay [7]: BSK_3C_TissueFactor: BioMAP Diversity Plus: 3C Assay for Tissue Factor Biomarker Activity (AID 2282997). Conditions: BioMAP 3C HUVEC, tissue factor biomarker readout; actives raise or lower the signal. The procedure, abridged:
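Endothelial monolayers (human umbilical vein, primary) are dosed, incubated 24 h, and assayed for Tissue Factor by ELISA; DMSO serves as negative control for bidirectional fitting.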

Assay [8] is described as follows: BSK_3C_uPAR: BioMAP Diversity Plus: 3C Assay for Urokinase-type plasminogen activator receptor (uPAR) Biomarker Activity (AID 2282998). Conditions: BioMAP 3C HUVEC, uPAR biomarker ELISA; actives raise or lower the signal. The procedure, abridged: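 HUVEC primary cells; 24 h post-dose; uPAR by ELISA; gain or loss of signal fitted bidirectionally vs DMSO baseline.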
In general terms: ELISA stands for enzyme-linked immunosorbent assay.

The nature of assay [9]: BSK_3C_VCAM1: BioMAP Diversity Plus: 3C Assay for Vascular cell adhesion molecule 1 (VCAM1) Biomarker Activity (AID 2282999). Conditions: BioMAP 3C HUVEC, VCAM1 ELISA, cytokine-stimulated; actives raise or lower the signal. The procedure, abridged:
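Human umbilical vein endothelial cells (3C system), biomarker read by ELISA 24 h after dosing; bidirectional fit against DMSO baseline. Cytotoxicity tracked by SRB total-protein staining in parallel cultures at biomarker time.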

Values joined by “and” are separate entries in the source; they are usually repeats but may differ in a detail not shown here. Equal entries are not always repeated. Active and inactive are the calls of the source. Rule for the calls: active = hit-call score of the fitted dose curve at least 0.9, where 1 is the maximum; inactive = score below 0.9.

Nuclear respiratory factor 1 (Homo sapiens), sequence (Q16656 whole entry, looked up, the tested form may be a part): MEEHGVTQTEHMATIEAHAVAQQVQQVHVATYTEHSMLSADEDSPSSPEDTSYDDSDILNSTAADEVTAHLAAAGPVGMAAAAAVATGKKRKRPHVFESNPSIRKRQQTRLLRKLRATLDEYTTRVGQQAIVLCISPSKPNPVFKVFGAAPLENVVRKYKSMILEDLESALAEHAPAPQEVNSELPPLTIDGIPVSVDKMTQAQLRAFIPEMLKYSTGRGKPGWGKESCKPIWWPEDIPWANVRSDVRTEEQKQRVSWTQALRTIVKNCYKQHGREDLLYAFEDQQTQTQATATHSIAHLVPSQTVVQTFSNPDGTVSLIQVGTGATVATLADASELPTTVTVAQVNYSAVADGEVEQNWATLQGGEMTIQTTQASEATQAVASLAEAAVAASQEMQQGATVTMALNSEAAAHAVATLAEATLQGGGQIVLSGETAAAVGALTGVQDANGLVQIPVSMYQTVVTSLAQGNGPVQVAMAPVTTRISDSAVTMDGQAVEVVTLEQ
Cellular tumor antigen p53 (Homo sapiens), sequence (P04637 whole entry, looked up): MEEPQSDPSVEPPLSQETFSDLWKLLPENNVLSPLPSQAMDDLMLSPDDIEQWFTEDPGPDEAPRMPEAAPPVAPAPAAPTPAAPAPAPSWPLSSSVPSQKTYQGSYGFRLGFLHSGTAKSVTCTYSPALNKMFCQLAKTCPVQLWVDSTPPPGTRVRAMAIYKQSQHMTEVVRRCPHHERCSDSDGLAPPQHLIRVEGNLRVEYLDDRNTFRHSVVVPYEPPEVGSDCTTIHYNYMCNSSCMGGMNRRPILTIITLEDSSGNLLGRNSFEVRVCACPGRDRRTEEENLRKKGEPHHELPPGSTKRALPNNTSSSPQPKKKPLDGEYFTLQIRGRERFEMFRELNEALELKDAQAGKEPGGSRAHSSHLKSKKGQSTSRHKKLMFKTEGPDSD

Regarding `CCCCC(CC)COC(=O)/C=C/c1ccc(OC)cc1` (centres undefined), the compound was classed as inactive in assay [1], in assay [2], in [3], in assay [4], in assay [5] and in [6].

Take `CC(=O)OCc1ccccc1`: the compound was classed as inactive in [1], in assay [2], in assay [3], in assay [4] and in assay [5].

Take `C=CCCCCCCCCO`: the compound was called inactive in assay [1], in [2], in assay [4] and in assay [6].

The AC50 is the concentration giving half of the maximal activity seen. `c1ccc(Nc2cccc3ccccc23)cc1`: the AC50 in assay [1] was 52.1 µM (active); in assay [2] it was 50.1 µM (active); in assay [4], 33.4 µM (active); in [5] it was 53.3 µM (active); in assay [6], 57.1 µM (active); in assay [7] it was 36.1 µM (active) and 34.1 µM (active). In addition, the half-maximal activity concentration (AC50) is 27.6 µM (active) and 24.7 µM (active) in assay [8]; 36.8 µM (active) and 36.9 µM (active) in assay [9]. Further, the compound was classed as inactive in assay [3].

Consider `C=CC(=O)O[C@H]1C[C@@H]2CC[C@@]1(C)C2(C)C`, for which the result in [1], in [2], in assay [5] and in assay [6] was inactive. Further, the figures for the AC50 in assay [3] and in assay [4] were 181 µM (active) and 32.1 µM (active), respectively.

With `O=C(Cl)c1c(Cl)c(Cl)c(C(=O)Cl)c(Cl)c1Cl`, the compound was called inactive in assay [1], in assay [2], in [3], in [4], in assay [5] and in assay [6]. For the same compound, the outcome in assay [7], in assay [8] and in assay [9] was inactive.

Turning to `C=C(C)C(=O)OCCCCCCCCCCCC`, the outcome in assay [1], in assay [2], in assay [3], in assay [4], in assay [5] and in assay [6] was inactive. The result in assay [7], in [8] and in [9] was inactive.

For `CCCC=C(C=O)CC`, the compound was classed as inactive in [1], in [2], in assay [3], in assay [4] and in assay [5].

Consider `C1CNCCN1`, for which the call in assay [1], in [2], in [3], in assay [4], in [5] and in [6] was inactive. Further, the outcome in assay [7], in assay [8] and in assay [9] was inactive.

For the compound `COc1nccnc1CC(C)C`, the outcome in assay [1], in assay [2], in assay [3], in assay [4], in assay [5] and in assay [6] was inactive.

For `N=C1C=CC(=C(c2ccc(N)cc2)c2ccc(N)cc2)C=C1`, the AC50 is 100 µM (active) in assay [1], 41.1 µM (active) in assay [3], 9.02 µM (active) in assay [4] and 33.4 µM (active) in assay [6]. Besides, the outcome in [2] and in assay [5] was inactive.

On to `O=C(O)C(F)(F)C(F)(F)C(F)(F)C(F)(F)C(=O)O`, for which the outcome in [1], in assay [2], in assay [3], in assay [4], in assay [6] and in assay [7] was inactive. Also, the result in [8] and in assay [9] was inactive.

For the compound `CCCc1ccc(O)c(OC)c1`, the outcome in [1], in assay [2] and in [6] was inactive. Further, the AC50 in [4] is 28.8 µM (active).

Turning to `Cc1cc(=O)[nH]c(=O)[nH]1`, the call in [1], in [2], in assay [3], in [5] and in [6] was inactive.

With `CCCCCCCCC(CO)CCCCCC` (centres undefined), the concentration at half-maximal activity (AC50) in assay [1] was 117 µM (active); in [4], 81.3 µM (active). For the same compound, the result in assay [2], in [5], in assay [7], in [8] and in assay [9] was inactive.

For the compound `CC(=O)OC1CCCCC1`, the compound was called inactive in assay [1], in assay [2], in assay [3], in assay [4], in assay [5] and in assay [6].

`CO[Si](C)(C)OC`: the call in [1], in [2], in assay [3], in assay [4], in assay [5] and in assay [6] was inactive.

For `COc1ccc(-c2coc3cc(O)cc(O)c3c2=O)cc1`, the results for the concentration at half-maximal activity (AC50) in assay [1], in assay [4] and in [6] were 25.9 µM (active), 27.2 µM (active) and 159 µM (active), respectively. The call in assay [2] was inactive.

`CCCCOC(=O)CCC(C)=O`: the compound was classed as inactive in [1], in [2], in assay [3], in assay [4] and in assay [5].

Consider `C=CCOC(=O)c1ccc(C(=O)OCC=C)c(C(=O)OCC=C)c1`, for which the call in assay [1], in [2], in assay [3] and in assay [5] was inactive. The AC50 in [4] is 36.1 µM (active).
